tim23-1 inh: tim23-1 yeast growth inhibition | S. cerevisiae tim23-1 growth, BacTiter-Glo luminescence, 24 h | inhibition, % at 20 µM | actives 1.3% (n = 330,000) | AID 463212;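 active = growth inhibition of the mutant yeast at or above 50%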;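 also: temperature-sensitive mutant grown at 25 °C; plate controls were DMSO-treated mutant yeast for no effect and medium wells lacking yeast for full effect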
PfHsp90 set2: inhibits growth of yeast expressing Plasmodium falciparum Hsp90. S. cerevisiae expressing PfHsp90, BacTiter-Glo ATP, 48 h; yeast lacking PDR1 and PDR3 efflux regulators. inhibition, % at 9.4 µM. actives 0.32% (n = 310,000). AID 504621;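 active = every replicate shows inhibition above about 80%, whatever the replicate mean, limit read from the data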;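 also: 0% = DMSO neutral controls and 100% = 20 µM radicicol positive controls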
TIM10 inh: growth inhibitors of TIM10 yeast strain. actives 1.4% (n = 330,000). AID 463195. S. cerevisiae TIM10 strain growth, BacTiter-Glo luminescence, 24 h. inhibition, % at 10 µM;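 active = inhibition of 40% or more at the single tested concentration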;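 also: wild-type TIM10 isogenic control strain grown at permissive 25 °C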
tim10-1 inh: growth inhibitors of tim10-1 mutant yeast; S. cerevisiae tim10-1 ts strain growth, BacTiter-Glo, 24 h; inhibition, % at 20 µM; actives 2.2% (n = 330,000);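 active = inhibition of at least 40%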;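 also: mutant grown at 25 °C; 0% = DMSO wells with yeast and 100% = wells holding no yeast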
NALP3 yeast inh: inhibitors of NALP3 inflammasome in yeast. Yeast reconstituted NLRP3/ASC/caspase-1, beta-gal luminescence, 24 h. inhibition, % at 10 µM. actives 0.39% (n = 330,000);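 active = inhibition of 50% or more; inactive = inhibition below 50%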;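 also: plate controls were induced DMSO wells for no effect and uninduced yeast grown without galactose for full effect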
TIM10 conf: confirmation of TIM10 yeast growth inhibitors; shares compounds with TIM10 inh; S. cerevisiae tim10 strain growth, BacTiter-Glo luminescence, 24 h; inhibition, % at 10 µM; actives 63% (n = 4,600);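 active = inhibition of yeast growth at or above a set limit in either of two replicates at 10 µM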;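 also: this counterscreen used the strain with wild-type TIM10; 0% = yeast with DMSO and 100% = medium wells lacking yeast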
* = called active by the depositor; x = no result given. In the library only some 3.7% were active in any assay of this set; here they are far more common.

SMILES	tim23-1 inh	PfHsp90 set2	TIM10 inh	tim10-1 inh	NALP3 yeast inh	TIM10 conf
CCOc1ccc(-c2nc3n(c(=O)c2C#N)CCCS3)cc1	11	-15	97*	26	30	16
Cn1cc(Br)c(NS(=O)(=O)c2ccc(Cl)s2)n1	2	4	-9	-3	19	x
COc1ccccc1N1CCN(C(=O)c2cc(-c3cccc(Cl)c3)on2)CC1	42	-1	43*	40	3	31*
COc1cccc(/C=C2\Oc3cc(OC(=O)N4CCOCC4)ccc3C2=O)c1	22	-9	14	25	25	x
Cc1ccc2c(CC(=O)N3CCN(c4ccccc4)CC3)coc2c1	23	6	7	35	27	x
O=C(CCN1C(=O)/C(=C\c2ccccc2F)SC1=S)N1CCCCC1	44	-7	42*	30	25	18
O=C(c1ccccc1)[C@H]1[C@H](c2ccccc2)[C@@]2(N=C(c3ccccc3)OC2=O)C2c3ccccc3C=NN21 (stereo partly drawn)	22	x	42*	34	5	25
Cc1ccc2nc(Cl)c3nnnn3c2c1	14	107*	55*	-74	26	71*
O=C(N/N=C/c1sc2ccccc2c1O)c1ccccc1	45	100*	40*	34	20	7
CCn1c(SCC(=O)N(C)C2CCCCC2)nc2cc(S(N)(=O)=O)ccc21	5	12	41*	-8	5	9
Cc1occc(=O)c1OCc1ccccc1	-6	4	94*	-11	-8	0
Cc1ccc(/C=[N+](/C)[O-])cc1	7	5	-6	7	5	x
COc1cc2nc(-c3ccc(Br)o3)oc(=O)c2cc1OC	19	-8	31	27	21	x
Cc1c(C(=O)N(Cc2ccccc2)C(C)C)cnn1-c1ccccc1	23	3	9	-4	29	x
COc1cc(C(=O)NC(=S)Nc2ccc3[nH]c(=O)[nH]c3c2)cc(OC)c1OC	-19	-9	-16	-9	13	x
CN(CCc1ccccc1)C(=O)c1ccc(NC(=O)Cc2ccc(NC(=O)C3CCCN(S(=O)(=O)c4cccc([N+](=O)[O-])c4)C3)cc2)cc1 (stereo not drawn)	x	-2	x	x	x	x
COC(=O)Cc1c(C)c2cc(Cl)c(OC(=O)c3ccco3)cc2oc1=O	11	-23	54*	23	-2	40*
COc1ccc(C(C)NC(=O)Nc2ccc(C(C)=O)cc2)cc1OC (stereo not drawn)	-12	15	4	-24	11	x
O=C(Cc1ccc(-n2c(=O)[nH]c3ccsc3c2=O)cc1)NCc1cccnc1	6	-2	-1	-11	4	x
COc1ccc(Oc2cn[nH]c2-c2ccc(O)cc2O)cc1	19	16	10	14	17	x
O=C(O)C1CC(O)CN1c1nc(Cl)ccc1[N+](=O)[O-] (stereo not drawn)	10	13	4	-7	4	x
Cc1cc2oc(=O)c3c(c2cc1OC(=O)c1ccco1)CCCC3	-32	-6	-17	-37	31	x
COc1cc(C)c(Cl)cc1S(=O)(=O)N1CCCC1	15	1	-3	11	-24	x
COc1ccc(N=NC2=C(O)CC(C)(C)CC2=O)c(OC)c1	14	6	4	21	8	x
Cc1noc(C)c1COc1ccc(C(=O)OCC(=O)N2CC3(C)CC2CC(C)(C)C3)cc1 (stereo not drawn)	35	6	44*	37	1	31*
SMILES	tim23-1 inh	PfHsp90 set2	TIM10 inh	tim10-1 inh	NALP3 yeast inh	TIM10 conf
O=C(COC(=O)/C=C/c1ccccc1[N+](=O)[O-])NNC(=O)c1ccc(F)cc1	13	-13	-10	1	21	x
O=S(=O)(Nc1ccc(-n2cccc2)cc1)c1ccc(Cl)c(Cl)c1	40	-15	45*	-57	17	41*
CCOc1ccc(C(C(=O)NCC2CCCO2)N(Cc2cccs2)C(=O)c2snc(C(N)=O)c2N)cc1 (stereo not drawn)	-3	-22	13	-12	3	x
O=C(Nc1cccc(O)c1)c1ccccc1	26	7	40*	16	8	-10
CC(C)c1ccc(NC(=O)Cc2cn(C)c3ccccc23)cc1	33	-14	47*	26	17	32*
COc1cc2c(oc(=O)c3cc(C)cc(OC)c32)c2c(C3OC(C)C(O)C(C)(O)C3O)ccc(O)c12 (stereo not drawn)	x	-22	x	x	x	x
CCc1ccc2[nH]c(=O)c(C(c3nnnn3Cc3ccco3)N3CCC(C)CC3)cc2c1 (stereo not drawn)	25	-14	41*	31	6	20
Cc1ccccc1-c1nc(C#N)c(N2CCCCC2)o1	25	-6	25	1	-20	x
COc1ccc(N2C(=O)/C(=C\c3ccco3)N=C2SCC(=O)N(C(C)C)C(C)C)cc1Cl	30	1	41*	31	13	9
Cc1ccc(S(=O)(=O)N(CC(=O)NC2CCCCCC2)c2ccccc2F)cc1	8	-6	40*	16	-2	11
N#CCCn1cc(C(=O)Nc2ccc([N+](=O)[O-])cc2)c(-c2cccs2)n1	34	-4	10	33	25	x
Cc1ccc2ccc(C3C(=O)c4ccccc4C3=O)nc2c1	27	-14	61*	12	3	66*
COc1cc(S(=O)(=O)Nc2cccc3cn[nH]c23)c(OC)cc1Cl	15	8	2	23	4	x
CCc1ccc(-c2csc(NC(=O)c3cccnc3)n2)cc1	13	-31	-15	23	12	x
CC(=O)Nc1ccc(S(=O)(=O)N(C)CC(=O)OC(C)C(=O)NC2CCCC2)cc1 (stereo not drawn)	2	-8	8	4	-1	x
O=[N+]([O-])c1ccc(/C=N/Nc2ccnc3cc(Cl)ccc23)o1	-2	-16	64*	24	20	71*
COc1ccc(S(=O)(=O)N2CCN(CCCOc3ccc(F)cc3)CC2)cc1OC	21	12	7	18	16	x
Cc1ccc(S(=O)(=O)N2CCc3ccccc3C2CN2C(=O)c3ccccc3C2=O)cc1 (stereo not drawn)	30	1	43*	23	9	29
COC(=O)c1sccc1NC(=O)Nc1ccc(C(C)=O)cc1	38	21	16	10	11	x
O=[N+]([O-])CC(c1ccccc1)c1c[nH]c2ccccc12 (stereo not drawn)	39	x	45*	19	-15	55*
CC(=O)Nc1cccc(Oc2ncnc3scc(-c4ccccc4)c23)c1	43	4	48*	25	12	15
O=C1/C(=C\c2ccc(O)c(O)c2)SC(=S)N1Cc1ccccc1	22	122*	50*	-44	35	56*
CCN1C(=O)C(CC(=O)Nc2ccc(OC)cc2)N(CCc2ccc(F)cc2)C1=S (stereo not drawn)	42	12	42*	38	4	26
